USP28 block = inhibitors of human USP28 deubiquitinase; purified USP28, Ub-rhodamine cleavage fluorescence, 30 min; inhibition, % at 25 µM; hit rate 3% among 47,000; AID 1645857, 2021
USP8 block = inhibitors of human USP8 deubiquitinase | Ubiquitin carboxyl-terminal hydrolase 8 (Homo sapiens), P40818 | purified USP8, Ub-rhodamine cleavage fluorescence, 30 min | inhibition, % at 20 µM | hit rate 4.2% among 47,000 | AID 1645853, 2021
Target sequence (P40818 whole entry, looked up): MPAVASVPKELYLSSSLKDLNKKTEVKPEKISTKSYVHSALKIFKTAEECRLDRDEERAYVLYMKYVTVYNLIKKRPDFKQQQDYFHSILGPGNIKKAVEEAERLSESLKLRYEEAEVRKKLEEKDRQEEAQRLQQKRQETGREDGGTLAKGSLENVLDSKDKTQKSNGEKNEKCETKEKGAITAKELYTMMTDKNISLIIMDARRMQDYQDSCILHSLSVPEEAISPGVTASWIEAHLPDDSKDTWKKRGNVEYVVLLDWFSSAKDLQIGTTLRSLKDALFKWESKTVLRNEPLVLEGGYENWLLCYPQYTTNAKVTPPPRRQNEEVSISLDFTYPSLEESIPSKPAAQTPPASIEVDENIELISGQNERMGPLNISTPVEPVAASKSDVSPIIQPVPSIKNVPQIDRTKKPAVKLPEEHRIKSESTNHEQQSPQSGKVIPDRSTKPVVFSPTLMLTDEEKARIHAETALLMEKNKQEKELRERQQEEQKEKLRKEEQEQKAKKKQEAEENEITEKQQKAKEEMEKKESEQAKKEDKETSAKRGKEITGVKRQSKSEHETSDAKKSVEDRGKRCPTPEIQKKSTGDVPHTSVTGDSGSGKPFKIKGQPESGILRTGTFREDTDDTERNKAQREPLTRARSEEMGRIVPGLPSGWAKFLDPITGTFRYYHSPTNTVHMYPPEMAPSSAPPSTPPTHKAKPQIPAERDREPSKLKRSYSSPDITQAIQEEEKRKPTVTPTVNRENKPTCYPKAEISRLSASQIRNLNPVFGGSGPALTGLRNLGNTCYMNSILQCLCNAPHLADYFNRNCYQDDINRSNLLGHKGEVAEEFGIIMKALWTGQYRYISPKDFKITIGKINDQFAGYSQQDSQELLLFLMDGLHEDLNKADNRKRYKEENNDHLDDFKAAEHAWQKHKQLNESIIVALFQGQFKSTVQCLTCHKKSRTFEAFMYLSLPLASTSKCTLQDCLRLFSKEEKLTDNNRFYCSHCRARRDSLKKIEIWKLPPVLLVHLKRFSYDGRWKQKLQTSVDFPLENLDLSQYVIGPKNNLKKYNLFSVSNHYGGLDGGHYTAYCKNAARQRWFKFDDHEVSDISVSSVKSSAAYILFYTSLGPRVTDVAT
USP30 block = inhibitors of human USP30 deubiquitinase; inhibition, % at 25 µM; hit rate 5.3% among 47,000; purified USP30, Ub-rhodamine cleavage fluorescence; Ubiquitin carboxyl-terminal hydrolase 30 (Homo sapiens), Q70CQ3
USP10 block = inhibitors of human USP10 deubiquitinase | purified USP10, Ub-rhodamine fluorescence, 60 min | inhibition, % at 20 µM | hit rate 1.1% among 47,000 | Ubiquitin carboxyl-terminal hydrolase 10 (Homo sapiens), Q14694
USP17 block = inhibitors of human USP17 deubiquitinase. purified USP17, Ub-rhodamine cleavage fluorescence, 3 h. hit rate 6.5% among 47,000. AID 1645855, 2021. inhibition, % at 50 µM. Ubiquitin carboxyl-terminal hydrolase 17-like protein 5 (Homo sapiens), A8MUK1
* hit, by the source's call; i = inactive; . = no result shown. This is a sample that favours compounds with a hit; in the whole collection about 14% have one here. Cut-off read from the data, not from the text of the source: active = inhibition above about 30%; inactive = the rest.

SMILES | USP28 block | USP8 block | USP30 block | USP10 block | USP17 block
CC1c2ncc(CNC(=O)C3CC3)n2CCN1c1ccccn1 (configuration not stated) | 10.0 | 4.6 | 22.6 | -3.8 | .
Cn1nc(-c2ccccc2)c(COC(=O)c2cc(C(F)(F)F)cc(C(F)(F)F)c2)c1S(=O)(=O)c1ccc(Cl)cc1 | 15.4 | 19.5 | 15.8 | 1.5 | 15.1
COc1ccc2[nH]c3c(NCCc4ccccc4OC)ncnc3c2c1 | -11.0 | 1.4 | -23.3 | -11.9 | 33.7*
Cn1cc(S(=O)(=O)N2CCCCCC2)cc1C(=O)Nc1ccc(F)cc1 | 3.3 | 10.5 | 14.6 | 8.4 | 49.5*
Cc1cc(C)cc(NS(=O)(=O)c2cc3c4c(c2)CC(=O)N4CCC3)c1 | 3.6 | 6.5 | -7.2 | 0.7 | -11.8
COc1ccc2c(c1)c1ncn(Cc3ccc4c(c3)OCO4)c(=O)c1n2C | 10.8 | 25.9 | 48.4* | -1.1 | 35.5*
O=C(CSc1ncnc2ccccc12)Nc1ccc(OC(F)(F)F)cc1 | -10.1 | -17.6 | -6.0 | 0.3 | -2.0
CC(Sc1nnc(-c2ccccc2F)n1CCc1ccccc1)C(=O)N(C)c1ccccc1 (configuration not stated) | 7.9 | -7.0 | 15.8 | -1.7 | 4.7
CN=C(N)NCCC/C=C/CCCC(C)CC(C)C1OC(=O)/C=C/C(C)C(O)CC(O)C(C)C(O)CCC(C)C(O)CC2(O)OC(CC(OC(=O)CC(=O)O)CC(O)CC(O)C(C)C(O)/C=C/C1C)CC(O)C2O (configuration not stated) | 53.1* | 12.7 | 15.1 | 3.1 | 18.9
Cn1c(-c2nnc(SCC(=O)NCCc3ccccc3)o2)cc2ccccc21 | 18.6 | 23.1 | 56.7* | 10.9 | 42.6*
COc1ccc2c(c1)C(=O)N(CCc1ccc(S(=O)(=O)NC(=O)NC3CCCCC3)cc1)C(=O)C2(C)C | 20.0 | 17.4 | 46.7* | 20.8 | 28.3
O=S(=O)(c1ccc(-c2ccon2)s1)N(Cc1ccccn1)Cc1ccccn1 | -8.0 | -43.1 | -66.9 | -5.5 | -2.8
Cc1ccc(NC(=O)CN2CC[C@@]3(O)CCCC[C@H]3C2c2ccc(F)cc2)c(C)c1 (some centres not stated) | -19.7 | -38.0 | -59.3 | -6.8 | -30.9
Cc1cccc(-n2cnc3cc(C(=O)NCc4ccccn4)ccc32)c1 | -19.0 | -9.3 | -113.8 | -11.0 | -30.1
Cc1ccccc1C(=O)Nc1cccc(SC(C(=O)Nc2ccc(O)c(C(=O)O)c2)c2ccccc2)c1 (configuration not stated) | 15.3 | 2.3 | 38.2* | 12.7 | 28.2
COc1ccc(C(C)=O)c2cc(C#N)oc12 | -2.1 | 6.9 | 2.0 | 2.3 | 30.1*
Cc1cccc(CCNC(=O)c2ccc(CNS(=O)(=O)c3ccc(F)cc3)cc2)c1 | 2.1 | -6.4 | 34.2* | 2.5 | -6.5
C=C1C(=O)O[C@@H]2C(=O)O[C@@H](CCCCCCCC)[C@H]12 | -2.3 | 8.9 | 7.6 | 7.3 | 14.3
Cc1ccccc1NC(=O)c1c(C)sc2c(=O)n(C(C)C)cnc12 | -8.4 | -2.8 | -19.9 | -3.1 | 31.9*
COc1cccc(NC(=O)c2nnn(-c3ccccc3)n2)c1 | 66.3* | -3.1 | 0.2 | 3.3 | -0.8
O=C(c1ccco1)C1C2C(=O)N(c3cccc(C(F)(F)F)c3)C(=O)C2C2c3ccccc3C=CN12 (configuration not stated) | -193.0 | -72.5 | i | -2.6 | -127.8
Cc1nn(-c2nc3ccccc3[nH]2)c2c1C(c1ccccc1Cl)CC(=O)N2 (configuration not stated) | -0.3 | 51.5* | 0.5 | 10.3 | -0.7
Cc1ccc(C(=O)NCc2ccc(-c3nc(C)ncc3-c3cc(C)no3)cc2)cn1 | 22.7 | 8.4 | 12.2 | 0.0 | 23.7
CN1CCN(C(=O)Cn2c(=O)cc(C(F)(F)F)c3c(-c4ccccc4)nn(C)c32)CC1 | 7.1 | 6.6 | -1.1 | -5.2 | -9.6
O=C(c1ccc(O)cc1)N1C[C@@H]2OCCN(c3cnccn3)[C@@H]2C1 | -2.6 | -38.3 | -6.9 | -2.1 | 5.3
SMILES | USP28 block | USP8 block | USP30 block | USP10 block | USP17 block
Cc1ccc(CC(=O)N2CCC([C@@H]3C[C@H](C(F)F)n4ncnc4N3)CC2)cc1 | -3.9 | -6.6 | -0.2 | -1.9 | 2.8
Cc1ccc(-c2cn3ccsc3n2)cc1 | -0.8 | -22.3 | -2.9 | 0.4 | -20.7
CC(=O)c1cnc(-c2ccccn2)s1 | -0.1 | 43.5* | -25.6 | -4.0 | 3.3
O=c1[nH]c2ccc(NCc3cccc(OCc4ccc(F)cc4)c3)cc2[nH]1 | 18.7 | -83.5 | 1.2 | 0.0 | 18.6
Cc1cc(C)c(C(=O)N2CCCC(C(=O)NCc3ccccc3Cl)C2)[nH]1 (configuration not stated) | -7.7 | -15.4 | -30.3 | -3.9 | .
CNC(=O)c1cc2nc(N(C)C)n(-c3ccc(OC)cc3)c2s1 | 20.4 | 78.0* | 7.5 | -0.4 | 45.8*
O=C(Nc1nc(-c2ccccc2)ns1)c1ccc2ncsc2c1 | 9.5 | 16.7 | 12.3 | 35.9* | 41.2*
CC(=O)c1ccc(NC(=O)CSc2nc(-c3ccccc3)nc3c2COC(C)(C)C3)cc1 | 4.5 | 3.5 | 17.8 | 34.0* | 21.2
CC(C)C(=O)N1C[C@@H]2c3nc(Nc4ccccc4)ncc3CS(=O)(=O)[C@@H]2C1 | -2.3 | -11.8 | -0.2 | 0.6 | -8.1
C[C@@H]1CCC2[C@](C)(CO)[C@@H](O)CC[C@]2(C)[C@@]12CCC(C)(CO)O2 (some centres not stated) | 7.6 | 17.9 | 20.1 | 0.3 | 8.5
COc1ncccc1CNC(=O)Cc1c[nH]c2ccccc12 | -11.6 | -5.6 | -22.5 | -2.6 | -10.9
O=C(OCC(=O)N1CCc2ccccc2C1)c1cccc(C(F)(F)F)c1 | 19.7 | 22.9 | 26.1 | 4.6 | 24.6
CCc1ccc(N2CC(c3nnc(NC(=O)Cc4ccc(C)cc4)s3)CC2=O)cc1 (configuration not stated) | 16.7 | -70.1 | 32.7* | 10.8 | 49.6*
Cc1noc(NS(=O)(=O)c2ccc(NC(=O)CSc3ccc4ccccc4c3)cc2)c1C | 35.8* | 68.0* | 10.9 | 28.3 | 52.2*
O=C(COc1ccc(C(=O)Nc2ccc(F)cc2)cc1)Nc1ccc(Cl)cc1 | -12.5 | -3.1 | 8.0 | 17.2 | .
N=C1/C(=C/c2cn(Cc3ccccc3F)c3ccccc23)C(=O)N=C2SC(C(F)(F)F)=NN12 | -85.5 | 47.6* | -394.7 | 50.6* | -56.6
COc1ccc(CNc2ncnc3sccc23)cc1OC | -17.4 | -5.5 | -41.6 | -6.7 | -20.7
CC(C)Cn1c(=O)c2ccccc2n2c(CCC(=O)NCC3CCCO3)nnc12 (configuration not stated) | 3.0 | 11.4 | 34.9* | 2.9 | 9.9
CCOC(=O)c1nc(Nc2ccc(OC)c(Cl)c2)c2ccccc2n1 | 16.6 | -1.7 | 49.4* | -3.2 | 74.5*
Cc1ccc(CCNC(=O)c2cc(OCc3ccc(C)cc3)nc3ccccc23)cc1 | 4.2 | -10.2 | -0.3 | 2.8 | 9.6
COc1cccc([C@@H]2c3c(C)nn(C)c3NC(=O)[C@H]2NC(=O)c2ccc(Cl)cc2)c1 | 34.9* | 20.6 | 4.1 | -3.5 | 11.0
COc1cccc(N2CC(NS(=O)(=O)c3ccc4ccccc4c3)CC2=O)c1 (configuration not stated) | 19.9 | -20.4 | 33.5* | 4.5 | 28.0
NC(=O)C[C@H](NC(=O)[C@H](Cc1ccccc1)NC(=O)[C@H](Cc1ccccc1)n1c(=O)[nH]c2ccccc2c1=O)C(=O)O | -2.9 | -41.6 | -1.7 | 3.7 | -7.4
COc1cc2c(cc1OC)[C@H](C)N(CC1C(=O)O[C@@H]3C[C@@]4(C)CCC[C@H](C)C4=C[C@H]13)CC2 (some centres not stated) | -37.0 | 45.1* | -236.3 | -9.3 | -18.6
CCCCNC(=O)CSc1nnc(-c2cc3ccccc3n2C)o1 | 23.1 | 12.3 | 72.4* | 11.5 | 55.9*

High-throughput results as filed in PubChem BioAssay.
